Compound activity from PubChem BioAssay.
Sm TGR block: S. mansoni TGR enzyme inhibition | Q962Y6 | Potency, µM (top dose mostly 114 µM), inactives show at the highest dose activity change, negative = inhibition, most hits filed as inhibitors | hit rate 3% among 360,000 | AID 485364 | purified TGR, DTNB reduction, TNB absorbance 405 nm; note: nearly all actives have a fitted effect of over 60% in size
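First, TGR (20 nM dispensed) and NADPH were mixed with compound. Second, a 15 min room-temperature incubation followed. Third, further NADPH and then DTNB were added to start the reaction. Finally, TNB absorbance was monitored kinetically.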
AmpC inh no detg: AmpC beta-lactamase inhibition without detergent | P00811 | Potency, µM (highest dose often 57.1 µM), without a hit: at the highest dose activity change, negative = inhibition, hits mostly inhibitors | hit rate 0.52% among 330,000 | AmpC nitrocefin hydrolysis, absorbance 480 nm, 0.0001% Triton;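 note: plate controls were no compound for no effect and no enzyme for full effect; nearly all actives have a fitted effect of over 20% in size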
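20 mM phosphate pH 7.0 + 0.01% (detergent screen) or 0.0001% Triton X-100; 5.3 nM AmpC reagent; cpd preinc 15 min RT; nitrocefin (800 uM stock) to start; A480 q20 s × 4 min; Activity was normalised to no-enzyme and no-compound control wells.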
RE007 growth inh: less growth of the S. pombe RE007 Vpr strain | S. pombe RE007 Vpr strain, BacTiter-Glo ATP luminescence, 24 h | AID 651644 | Potency, µM (doses to about 92.2 µM), for inactives: top-dose activity change, negative = less growth, hits mostly inhibitors | hit rate 0.21% among 360,000; active = well fitted falling curve with a large enough effect; inconclusive = small, poorly fitted or top-dose-only effect; inactive = no such curve, though single readings can be large or run the other way; note: nearly all actives have a fitted effect of over 50% in size
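Fission yeast RE007 carrying one integrated HIV-1 vpr copy, seeded at OD 0.01 in PMG+AL medium with 23 nL pinned compound. Grown 24 h at 30 degrees; viability read by BacTiter-Glo luminescence after 5 min.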
FBPA Giardia inh: inhibitors of Giardia lamblia fructose-1,6-bisphosphate aldolase; Potency, µM (highest dose often 59.6 µM), for the others: top-dose activity, negative = inhibition, usual class: inhibitors; hit rate 0.71% among 290,000; purified Giardia FBPA; A8B2U2; note: nearly all actives have a fitted effect of over 55% in size
Target sequence (A8B2U2 whole entry, looked up): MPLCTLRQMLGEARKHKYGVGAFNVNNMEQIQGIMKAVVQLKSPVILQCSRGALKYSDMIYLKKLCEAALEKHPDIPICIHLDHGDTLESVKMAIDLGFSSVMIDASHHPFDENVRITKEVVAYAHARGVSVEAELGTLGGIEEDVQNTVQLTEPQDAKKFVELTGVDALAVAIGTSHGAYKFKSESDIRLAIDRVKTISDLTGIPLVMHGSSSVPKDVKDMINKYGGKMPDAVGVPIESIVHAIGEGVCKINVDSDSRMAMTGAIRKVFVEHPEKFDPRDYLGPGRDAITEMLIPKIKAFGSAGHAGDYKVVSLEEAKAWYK
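Giardia FBPA (40 nM reagent) was preincubated 10 min at RT with compound (up to 57.5 uM final), then substrate plus GAPDH/TPI/NAD/arsenate coupling system with diaphorase/resazurin was added; resorufin fluorescence (525/598 nm) was read after 20 min.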
AmpC detergent: AmpC beta-lactamase inhibition with detergent present | P00811 | AmpC hydrolysis of nitrocefin, absorbance 480 nm, 0.01% Triton | Potency, µM (top dose mostly 114 µM), for inactives: at the top dose activity change, negative = inhibition, most hits filed as inhibitors | hit rate 0.041% among 370,000;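 note: 0% = no-compound wells and -100% = no-enzyme wells; nearly all actives have a fitted effect of over 25% in size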
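AmpC (5.3 nM in the dispensed reagent) in 20 mM phosphate pH 7.0 with 0.01% (detergent screen) or 0.0001% Triton X-100 was preincubated with compounds for 15 min at room temperature. Nitrocefin was then added from an 800 uM solution, and hydrolysis was followed at 480 nm.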
* hit, by the source's call; u = inconclusive; x = no result given; ! = not active in a repeat; [ ] = remark or other dose. Only some compounds are listed: those with a hit (about 3.4% of all), similar ones and a draw of the others. Unless noted, calls come from the whole dose curve; as a rule, active = well fitted curve in the direction sought with a large enough effect; inconclusive = small, poorly fitted or top-dose-only effect, or another doubt; inactive = no such curve, though single readings can be large; an effect the other way counts as inactive or inconclusive. Unless noted, % is set by controls: 0 for no effect and ±100 for the full control effect; potency is the fitted concentration of half-maximal effect.

SMILES | Sm TGR block | AmpC inh no detg | RE007 growth inh | FBPA Giardia inh | AmpC detergent
CCOC(=O)c1ccc(N2C(=O)c3n[nH]c(C)c3C2c2ccc(O)cc2)cc1 (centres undefined) | 35µM* | -41% | 19% | 9% | -11%
O=C(c1cccc(F)c1)N1CCC2(CC1)NCCc1[nH]cnc12 | -21% | -3% | 4% | x | -2%
COc1cccc(/C=C/C(=O)N(C)CC(=O)Nc2ccc(Cl)c(C(F)(F)F)c2)c1 | -3% | -19% | 0% | x | -8%
Cc1ccc(/C=C/C(=O)OCC(=O)NCCN2C(=O)CSC2=O)o1 | 25µM* | -20% | 2% | 3% | 5%
Cc1cc(NS(=O)(=O)c2ccc(NC(=O)/C=C/c3ccc(C)o3)cc2)nc(C)n1 | 3.2µM* | -9% | -22% | -10% | 3%
CN(Cc1ccco1)S(=O)(=O)c1nnc(NC(=O)c2ccccc2Cl)s1 | 11µM*! | -47% | -1% | x | -2%
COc1ccc(N2CCN(C(=O)c3ccccc3)CC2)c([N+](=O)[O-])c1 | 1% | 23% | 1% | 4% | -2%
O=C(O)CN1C(=O)/C(=C/c2ccc(N3CCCCC3)o2)SC1=S | 2.8µM* | -31% | -11% | u | 1%
CN(CC(=O)Nc1ccc(Cl)c(Cl)c1)CC(=O)N1CCc2ccccc21 | x | x | -17% | x | x
c1ccc(-c2onc(-c3ccco3)c2-c2ccc3[nH]ccc3c2)cc1 | 45µM* | -39% | 5% | -16% | u
CS(=O)(=O)c1ccc(C(=O)OC2CCOC2=O)cc1[N+](=O)[O-] (centres undefined) | 2.8µM* | -19% | 1% | x | -6%
CCOc1ccc(-c2cc(OC(=O)c3ccccc3)c3c(C)oc(C)c3c(=O)c2)cc1 | 50µM* | x | x | x | 15%
CC(=O)OC[C@]12C[C@H](OC(=O)CC(C)C)C(C)=C[C@H]1O[C@H]1[C@H](O)[C@@H](OC(C)=O)[C@@]2(C)[C@]12CO2 | x | x | x | 2% | x
CN1CCN(c2nc(-c3cccs3)cc(C(F)(F)F)n2)CC1 | 0% | 42% | -14% | -27% | 1%
COc1cc(C(=O)N2CCSCC2)ccc1OC1CCN(C(C)=O)CC1 | u | 1% | -8% | x | -1%
Cn1c(O)c(/C=C2\N=c3ccccc3=C2CCNC(=S)NC2CC2)c(=O)n(C)c1=O | 5.6µM* | 49% | -8% | u | -10%
CCn1c(CN2CCOCC2)nc2cc(NC(=O)c3cccc([N+](=O)[O-])c3)ccc21 | 1% | x | x | x | 8%
CN(C)S(=O)(=O)c1ccc(C(=O)OCn2nnc3ccccc3c2=O)cc1 | 0% | 10µM* | 0% | 0% | 1%
O=C(Nc1nc2c(F)cc(F)cc2s1)C1CC(=O)N(Cc2ccco2)C1 (centres undefined) | 5µM* | -15% | 1% | -22% | -5%
CC(=O)CCc1oc2ccc([N+](=O)[O-])cc2c1-c1ccc(C)o1 | 20µM* | -3% | -17% | -5% | -7%
Cc1ccc(Nc2nc(N)nc(CN3CCN(C(=O)c4ccco4)CC3)n2)cc1Cl | 40µM* | 59% | 0% | -12% | -2%
Cc1ccc(C)c(N2CCN(C(=O)CCS(=O)(=O)c3cccc4nonc34)CC2)c1 | 35µM* | 58% | -6% | -16% | -8%
CCOc1ccc(C(=O)CC(Sc2ccc(C)cc2)C(=O)O)cc1 (centres undefined) | 3.2µM* | -24% | 0% | 23% | -10%
COCCCN1C(=O)C(=O)/C(=C(/O)c2ccc(S(=O)(=O)N3CCCCC3)cc2)C1c1cccc(OC)c1 (centres undefined) | 6% | -1% | 6% | 1% | -11%
O=C(COc1ccc2ccccc2c1Br)NC(=S)Nc1cccc(CO)c1 | -6% | -36% | 13% | 0% | u
SMILES | Sm TGR block | AmpC inh no detg | RE007 growth inh | FBPA Giardia inh | AmpC detergent
COc1ccccc1NC(=O)CN(Cc1ccco1)C(=O)c1ccc(=O)[nH]c1 | -14% | -4% | 0% | 1% | 5%
O=C(Nc1ccc(Cl)cc1)c1ccc2sc([C@@H]3O[C@H](CO)[C@@H](O)[C@H]3O)nc2c1 | x | x | -20%[18.4 µM] | x | x
CCOc1ccc(OCC)c(NC(=O)CCSCCc2ccccn2)c1 | -2% | 26% | -19% | 1% | -3%
O=C(N/N=C/c1ccc(-c2ccccc2[N+](=O)[O-])o1)c1cncc(Br)c1 | -14% | -54% | 16% | u | -5%
COc1cc([N+](=O)[O-])ccc1N1C(=O)C2C3C=CC(C4CC34)C2C1=O (centres undefined) | 45µM* | -4% | 4% | 2% | 0%
O=C(Nc1nncs1)c1cccc(S(=O)(=O)N2CCOCC2)c1 | -6% | -17% | -3% | 2% | 1%
